Test results taken from PubChem BioAssay AID1567 (National Center for Advancing Translational Sciences (NCATS), 2009).
Inconclusive results are not listed. Entries that show only a call come without a potency. Active and inactive are the calls of the source. Calls follow the shape of the dose curve; as a rule, active = well fitted inhibition curve with a large enough effect; inconclusive = small, poorly fitted or top-dose-only effect, or effect the other way; inactive = no such curve, though single readings can be large or run the other way.

Target: Thyroid hormone receptor beta (Homo sapiens) (UniProt P10828)
Assay: Cell-based Gene Reporter Secondary Assay to Characterize qHTS Inhibitors of the Interaction of Thyroid Hormone Receptor and Steroid Receptor Coregulator 2
Conditions: WRO cells TRbeta TRE-luciferase, T3-stimulated, 16 h; series mostly up to 29.9 µM
Excerpt: NIH Molecular Libraries Probe Production Network [MLPCN] NIH Chemical Genomics Center [NCGC] MLPCN Grant: DK058080 Assay Provider: R. Kip Guy, St. Jude Children's Research Hospital NCGC Assay Overview: Thyroid receptor (TR) regulates many homeostatic processes including basal metabolism, cardiovascular function, body weight, and lipid trafficking. TR modulators are potential therapeutics for obesity and hyperlipidemias but current thyroid analogs have undesirable side effects, particularly cardiac stimulation. This secondary assay characterized selected actives identified in the qHTS for Inhibitors of the Interaction of Thyroid Hormone Receptor and Steroid Receptor Coregulator 2. The human follicular thyroid carcinoma cell line WRO (kindly provided by Dr. M. D. Ringel) stably expresses TRbeta and a luciferase reporter gene fused to TR response element. The addition of T3 ligand elevates expression of the TRE luciferase reporter. This assay measures the transcriptional activity of compounds.
NCGC Assay Protocol Summary: Cells were maintained in RPMI 1640 culture medium supplemented with 10% heat-inactivated FBS, 0.33 mg/ml hygromycin, 0.33 mg/ml geneticin, 50 units/ml penicillin, 50 ug/ml streptomycin. […] Following incubation, plates were equilibrated at ambient temperature for 30 min, 30 ul of Bright-Glo (Promega) was added and luminescence was detected by an EnVision (PerkinElmer).

Chain of Thyroid hormone receptor beta (Homo sapiens) (P10828 whole entry, looked up): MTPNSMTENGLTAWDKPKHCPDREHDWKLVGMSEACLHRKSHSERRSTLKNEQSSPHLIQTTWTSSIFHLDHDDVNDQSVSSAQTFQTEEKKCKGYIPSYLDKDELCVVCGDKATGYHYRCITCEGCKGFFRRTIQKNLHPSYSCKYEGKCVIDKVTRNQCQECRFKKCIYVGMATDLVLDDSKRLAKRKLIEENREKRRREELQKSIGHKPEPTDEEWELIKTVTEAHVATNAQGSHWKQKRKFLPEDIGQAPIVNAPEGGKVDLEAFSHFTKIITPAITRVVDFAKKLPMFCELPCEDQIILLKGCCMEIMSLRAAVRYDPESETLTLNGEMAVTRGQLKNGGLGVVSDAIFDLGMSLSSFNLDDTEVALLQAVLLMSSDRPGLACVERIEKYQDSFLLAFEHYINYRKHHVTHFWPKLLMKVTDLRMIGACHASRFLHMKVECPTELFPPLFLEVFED

Compound	Potency
COP(=S)(OC)Oc1ccc([N+](=O)[O-])cc1	3.98 µM (active)
CCCCCn1c(N)c(C(=O)NCc2cccs2)c2nc3ccccc3nc21	inactive
